# LYPLA2 counter: counter-screen for PME1 inhibitors: inhibitors of human LYPLA2; 320,000 tested, 0.38% active; recombinant LYPLA2, FP-Rh probe fluorescence polarization; inhibition, % at 5.9 µM;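 active = inhibition above the screen-wide mean plus 3 SD, limit set per campaign, cut at about 26% in these data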;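 also: 0% = LYPLA2 with DMSO and 100% = wells lacking LYPLA2 enzyme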
# Target sequence (O95372 whole entry, looked up): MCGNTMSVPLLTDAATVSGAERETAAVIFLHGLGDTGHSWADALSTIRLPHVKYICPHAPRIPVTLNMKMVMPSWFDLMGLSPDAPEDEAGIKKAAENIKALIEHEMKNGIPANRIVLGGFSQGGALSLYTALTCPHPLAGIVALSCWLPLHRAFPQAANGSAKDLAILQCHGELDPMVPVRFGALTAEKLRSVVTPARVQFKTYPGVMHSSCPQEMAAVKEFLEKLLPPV
# GSTO1 counter: counter-screen for RBBP9 inhibitors: inhibitors of human GSTO1; P78417; recombinant GSTO1, activity-based probe fluorescence polarization; inhibition, % at 5.96 µM; 300,000 tested, 1.1% active;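 active = inhibition above the campaign mean inhibition plus 3 SD, cut at about 35% in these data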;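 also: 0% = GSTO1-1 with DMSO and 100% = wells lacking GSTO1-1 enzyme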
# Fam108B inh: counter-screen for RBBP9 inhibitors: inhibitors of mouse Fam108B; inhibition, % at 9.51 µM; recombinant Fam108B, FP-Rh probe fluorescence polarization; 300,000 tested, 0.33% active;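 active = inhibition above the screen mean inhibition plus 3 SD, computed separately per campaign, cut at about 18% in these data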;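 also: inhibitors lower polarization as less probe binds the enzyme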
# PREPL inhibitor: human PREPL enzyme inhibition | recombinant PREPL, fluorescence polarization activity-based probe | inhibition, % at 5.96 µM | 320,000 tested, 0.68% active | AID 2751 | Q4J6C6;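 also: 0% = enzyme with DMSO and 100% = wells lacking enzyme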
# LYPLA1 inh: LYPLA1 (human) inhibition in PME1 counter-screen | 320,000 tested, 0.16% active | O75608 | inhibition, % at 5.9 µM | recombinant LYPLA1, FP-Rh probe fluorescence polarization | AID 2174;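 active = inhibition above the mean of all tested compounds plus 3 SD, set per campaign, cut at about 14% in these data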;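 also: inhibitors block serine hydrolase probe labeling of LYPLA1 so polarization falls; 0% = enzyme with DMSO and 100% = wells lacking LYPLA1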
# Target sequence (O75608 whole entry, looked up): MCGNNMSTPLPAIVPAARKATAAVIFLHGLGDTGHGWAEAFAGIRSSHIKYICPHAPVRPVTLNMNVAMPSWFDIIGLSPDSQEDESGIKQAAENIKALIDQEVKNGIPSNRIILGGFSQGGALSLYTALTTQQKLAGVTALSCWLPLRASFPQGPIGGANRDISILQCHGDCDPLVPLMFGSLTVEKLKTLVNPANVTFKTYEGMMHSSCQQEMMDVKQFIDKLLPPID
# PME-1 inh: PME-1 (human) inhibition | Q9Y570 | inhibition, % at 5.9 µM | 320,000 tested, 0.53% active | recombinant PME-1, FP-Rh probe fluorescence polarization;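 active = inhibition above the campaign mean of all compounds plus 3 SD, cut at about 26% in these data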;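 also: competitive labeling of PME-1 active site by serine hydrolase directed probe; 0% = PME-1 with DMSO and 100% = wells lacking PME-1 enzyme; inhibitors block probe labeling so polarization falls and inhibition rises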
# PREPL inh cf: confirmation of human PREPL enzyme inhibitors; shares compounds with PREPL inhibitor; recombinant PREPL, fluorescence polarization activity probe; inhibition, % at 5.96 µM; 2,000 tested, 67% active; AID 2803;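 also: 0% = protein with DMSO and 100% = wells lacking protein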
# Numbers without * were called inactive; . = no result shown. An excerpt weighted towards active compounds, which were near 1.9% of everything screened. Rule as the data show it, unless noted: active = inhibition above about 43%; inactive = the rest.
SMILES,LYPLA2 counter,GSTO1 counter,Fam108B inh,PREPL inhibitor,LYPLA1 inh,PME-1 inh,PREPL inh cf
Cc1cccc(C)c1NC(=O)CN(C)C(=O)CC1CC2CCC1C2 (stereo not given),2.3,.,.,4.8,1.0,-1.1,.
O=C(c1ccccc1)c1ccc2nc(-c3ccco3)c(-c3ccco3)nc2c1,5.6,60.2*,9.2,61.8*,-2.0,-5.6,51.1*
CCC(CO)[n+]1c(C)cc(/C=C2\Sc3ccccc3N2Cc2ccccc2)cc1C (stereo not given),-9.2,4.0,-2.1,76.7*,3.3,3.4,73.0*
O=C(OCC#CCSc1nnc(-c2cccc3ccccc23)o1)c1cnc[nH]1,.,.,.,2.5,.,.,.
Cc1cccc(NC(=O)c2cc3n(n2)C(C(F)(F)F)CC(c2ccc4c(c2)OCO4)N3)c1 (stereo not given),-8.9,-0.7,-5.0,13.8,-9.5,-0.8,.
C[C@H](CO)N1C[C@H](C)[C@@H](CN(C)C(=O)Nc2ccc(C(F)(F)F)cc2)Oc2ccc(NS(=O)(=O)c3cn(C)cn3)cc2C1=O,.,.,.,47.2*,.,.,38.3
COc1cc(NC(=O)Cc2ccccc2)cc(OC)c1,-1.6,-1.0,4.2,3.3,3.6,3.3,.
CN(C)CCSc1nc2cc(S(=O)(=O)N3CCCCC3)ccc2o1,.,.,.,5.0,.,.,.
CC(=O)Oc1cc(O)c2c(=O)c(OC(C)=O)c(-c3ccc(OC(C)=O)c(OC(C)=O)c3)oc2c1,-13.5,60.3*,-2.4,44.5*,-13.0,14.3,19.6
C#CCOCCOCCOCCNc1nc(N2CCN(C(=O)[C@H](CCCCN)n3cc([C@@H](N)CO)nn3)CC2)nc(N2CCN(C(=O)[C@H](Cc3cc4ccccc4[nH]3)n3cc([C@@H](N)CC(C)C)nn3)CC2)n1,2.5,9.8,1.6,51.5*,0.0,0.8,50.8*
N#C/C(=C\c1ccc(OC(=O)c2cccs2)cc1)c1nc2ccccc2[nH]1,-13.3,-10.2,-7.7,55.3*,-16.7,-15.7,12.4
C#CCOCCOCCOCCNc1nc(N2CCN(C(=O)[C@H](CCCCN)n3cc([C@@H](N)C(C)CC)nn3)CC2)nc(N2CCN(C(=O)[C@H](Cc3cc4ccccc4[nH]3)n3cc([C@@H](N)CC(C)C)nn3)CC2)n1 (stereo not given in full),-2.9,-3.5,-1.1,58.5*,-2.7,1.4,58.4*
Cc1ccccc1OCc1nnc(SCC(=O)Nc2ccc(N3CCOCC3)c(Cl)c2)n1C,9.7,5.9,-3.7,50.9*,0.7,4.1,57.7*
CCCn1c(SCC(=O)c2c[nH]c3ccccc23)nnc1-c1ccncc1,6.6,-3.7,6.4,44.1*,-6.8,3.3,34.7
O=C(CCN1C(=O)S/C(=C\C=C\c2ccccc2)C1=O)Nc1ccc(O)cc1,21.4,0.3,-0.8,43.3*,-3.4,-5.0,33.6
N#Cc1ncc(Cc2ccccc2)nc1C#N,-3.1,3.9,2.5,52.1*,-2.8,-0.4,37.7
COc1cc(OC)cc(N(C(=O)CNC(=O)c2cccs2)C(C(=O)NCC2CCCO2)c2ccc(OC)c(OC)c2)c1 (stereo not given),-1.5,-4.6,-0.6,16.8,0.9,-2.1,.
CCOC(=O)c1[nH]c2ccc(F)cc2c1NC(=O)c1cc(OC)c(OC)c(OC)c1,3.7,-9.9,8.4,-0.7,-3.7,-0.9,.
CCOc1cc(N2CCOCC2)c(OCC)cc1NC(=O)CN1C(=O)NC(Cc2ccccc2)C1=O (stereo not given),2.1,22.7,3.6,54.1*,0.2,-10.7,56.0*
N#CC1(CCCN2CCCCC2)c2ccccc2CCc2ccccc21,0.2,-1.9,-0.8,-18.3,1.0,2.9,.
CC(=O)c1ccc(S(=O)(=O)N2CCN(C(C)C(=O)N(C)Cc3ccccc3)CC2)cc1 (stereo not given),.,.,.,31.9,.,.,.
COc1ccc(CNC(=O)COC(=O)c2ccccn2)cc1,0.6,3.9,5.8,0.9,-0.1,2.2,.
COc1ccc(-c2oc3ncn(CCN4CCOCC4)c(=N)c3c2-c2ccc(OC)cc2)cc1,1.9,22.1,4.9,48.0*,11.1,15.1,35.0
CN(C)c1ccc(C(CNC(=O)c2ccccc2F)c2c[nH]c3ccccc23)cc1 (stereo not given),-4.6,-6.5,-0.3,47.2*,-1.0,3.3,51.2*
C[C@H](CO)N1C[C@H](C)[C@@H](CN(C)C(=O)Nc2ccc(C(F)(F)F)cc2)Oc2ccc(NS(=O)(=O)c3ccc(F)cc3)cc2C1=O,.,.,.,46.2*,.,.,40.8
SMILES,LYPLA2 counter,GSTO1 counter,Fam108B inh,PREPL inhibitor,LYPLA1 inh,PME-1 inh,PREPL inh cf
C#CCOCCOCCOCCNc1nc(N2CCN(C(=O)CCCCCCCCCCNC(=O)Cn3cc(CCCCCN)nn3)CC2)nc(N2CCN(C(=O)CCCCCCCCCCNC(=O)[C@H]([C@@H](C)CC)n3cc(CCCCN=C(N)N)nn3)CC2)n1,23.7,-5.1,6.5,68.3*,2.7,1.1,62.2*
COc1ccc(-c2c(-c3ccccc3)c(C(=O)C(=O)NCCCN(C)C)n3ccc4cc(OC)c(OC)cc4c23)cc1OC,-5.2,0.6,3.9,46.0*,-2.2,-3.4,52.3*
COc1cc(NC(=O)C[n+]2ccc(C(=O)c3ccccc3)cc2)cc(OC)c1,.,.,.,49.2*,.,.,34.2
O=C1C=C(c2ccc3c(c2)OCO3)C[C@@H](c2ccc(Cl)cc2)C1,7.1,.,.,-9.9,4.5,0.6,.
Cn1cnc(C(=O)N2CCN(c3ccccc3)CC2)c1C(=O)N1CCN(c2ccccc2)CC1,11.1,.,.,45.1*,3.4,6.8,39.5
Cc1ccc(C(=O)C(C)OC(=O)CCS(=O)(=O)c2ccc(C)cc2)cc1 (stereo not given),-4.5,.,.,2.5,-4.4,3.8,.
C#CCOCCOCCOCCNc1nc(N2CCN(C(=O)CCCCCCCCCCNC(=O)Cn3cc(CCCCCN)nn3)CC2)nc(N2CCN(C(=O)CCCCCCCCCCNC(=O)[C@@H](CCC(=O)O)n3cc(CCCCCN)nn3)CC2)n1,5.0,5.8,-3.2,44.4*,0.8,1.1,34.6
Cc1ccccc1NC(=O)C(C)OC(=O)C1CC(=O)N(Cc2ccco2)C1 (stereo not given),-2.9,.,.,12.5,-4.4,-1.8,.
O=C(NNc1c2ccccc2nc2ccccc12)c1ccccc1Cl,-3.2,-2.7,-6.1,6.8,-6.3,-8.3,.
O=C(NCCc1ccccc1)c1ccc2nc(-c3ccco3)c(-c3ccco3)nc2c1,12.5,45.9*,10.7,74.3*,-6.5,30.0*,74.0*
CCc1noc(C)c1C(=O)NNC(=O)COc1ccccc1C,7.9,.,.,17.7,4.1,-6.4,.
CC(C)CN(C(=O)COC(=O)c1ccc(-c2ccccc2)cc1)C1CCS(=O)(=O)C1 (stereo not given),-0.1,5.6,-2.4,48.1*,-1.1,-4.1,40.1
Cn1cnc(C(=O)N2CCN(C(=O)OC(C)(C)C)CC2)c1C(=O)N1CCN(C(=O)OC(C)(C)C)CC1,-4.1,.,.,16.6,2.5,5.9,.
Cc1cc(SCC2=NNC(=O)C2)c(Cl)cc1Cl,0.9,25.5,3.5,8.5,-0.2,2.7,.
